This passage reports growth results from PubChem BioAssay (NCI).

The panel holds about 83,000 compounds, 20% with a hit somewhere; the sample as a whole holds those more often.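 Treatment: one concentration, 48 hours, 96-well format. Scoring: percent growth, with anything below 10 considered active.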 Values without a mark were called inactive. Calls of active or inactive are those of the source.

Some test systems named below: HCT-15 colon; HT29 colon; SNB-19 CNS; U251 CNS; PC-3 prostate; SK-MEL-5 melanoma; UACC-62 melanoma; LOX IMVI melanoma; SK-MEL-28 melanoma; SNB-75 CNS.
Common to all, as to assay: NCI-60 one-dose screen, 48 h (100 = growth as untreated, 0 = no growth, -100 = all killed)
Holding throughout (conditions): 10 µM unless noted

Take `Clc1cccc(NCOOC2(OOCNc3cccc(Cl)c3)CCCCCC2)c1`: the growth in the assay with HCT-15 colon is 93.2%; in the assay with HT29 colon it was 102%; in the assay with SNB-19 CNS, 93.2%; in the assay on U251 CNS it was 101%; with PC-3 prostate, 91.2%; with SK-MEL-5 melanoma it was 93.7%. The growth was 102% with UACC-62 melanoma, -85.2% (active) with LOX IMVI melanoma and 107% in the assay on SK-MEL-28 melanoma.

With `COc1cc2c(=O)n(C3CCCCCCC3)c3c4cc[nH]c4ncc3c2cc1OC`, the growth was 62.4% in the assay on HCT-15 colon; 66.8% in the assay with HT29 colon; 55.2% with SNB-19 CNS; 12.7% with U251 CNS; 65.8% in the assay on PC-3 prostate; 64.2% with SK-MEL-5 melanoma. In addition, the growth is 89.1% with UACC-62 melanoma, 41.5% in the assay with LOX IMVI melanoma and 85.5% with SK-MEL-28 melanoma.

Turning to `COc1cc([N+](=O)[O-])c2nc(C)ccc2c1[N+](=O)[O-]`, the growth is 92.9% in the assay on HCT-15 colon; 109% with SNB-75 CNS; 95.2% in the assay on SNB-19 CNS; 90% in the assay with U251 CNS; 93.9% in the assay on PC-3 prostate; 93.6% with SK-MEL-5 melanoma. Besides, the growth in the assay with UACC-62 melanoma was 86.7%; in the assay with LOX IMVI melanoma it was 71.5%; in the assay with SK-MEL-28 melanoma it was 103%.

In the case of `CC[C@H](C)[C@H](NC(=O)[C@H]1CCCCN1C)C(=O)N(C)[C@H](C[C@@H](OC(C)=O)c1nc(C(=O)N[C@@H](Cc2ccccc2)C[C@H](C)C(=O)OC)cs1)C(C)C`, the growth was 5.1% (active) with HCT-15 colon; -3.46% (active) in the assay with HT29 colon; 31.4% with SNB-19 CNS; 11.8% with U251 CNS; -69.5% (active) with SK-MEL-5 melanoma; 43.6% with UACC-62 melanoma. The growth was 8.61% (active) with LOX IMVI melanoma and 53.6% with SK-MEL-28 melanoma.

`COC(=O)[C@]12CCC(C)(C)C[C@H]1[C@H]1C(=O)C[C@@H]3[C@@]4(C)C[C@@]5(CC(C)(C)[C@@H]4CC[C@@]3(C)[C@]1(C)CC2)OO[C@@](C)(C(F)(F)F)O5`: the growth in the assay on HCT-15 colon was 95.3%; in the assay on HT29 colon, 102%; in the assay on PC-3 prostate, 86.7%; in the assay on SK-MEL-5 melanoma it was 99.5%; in the assay with UACC-62 melanoma it was 84.3%; with LOX IMVI melanoma, 95.7%. In addition, the growth with SK-MEL-28 melanoma is 107%.

`CCCCCCCCC(CO)NCCc1ccccc1` (centres undefined): the growth in the assay with HCT-15 colon is 102%; in the assay on HT29 colon it was 73.6%; in the assay on SNB-19 CNS, 102%; in the assay on U251 CNS it was 93.3%; in the assay on PC-3 prostate, 73.5%; in the assay on SK-MEL-5 melanoma it was 101%. For the same molecule, the results for the growth in the assay on UACC-62 melanoma, with LOX IMVI melanoma and in the assay on SK-MEL-28 melanoma were 98.5%, 103% and 108%, respectively.

Consider `CN1C(=O)C(=Cc2cn(CCCCCCn3c4ccccc4c(=O)c4ccccc43)c3ccccc23)C(=O)N(C)C1=O`, for which the growth in the assay with HCT-15 colon is 92.1%; with HT29 colon, 96.1%; with SNB-19 CNS, 104%; in the assay on U251 CNS it was 99.2%; with PC-3 prostate, 89.8%; in the assay with SK-MEL-5 melanoma it was 94.3%. The results for the growth with LOX IMVI melanoma and in the assay on SK-MEL-28 melanoma were 93% and 98%, respectively.

In the case of `CC(=O)O[C@H]1C(=O)[C@@]2(C)[C@H]([C@H](OC(=O)c3ccccc3)[C@]3(O)C[C@H](OC(=O)[C@H](OC(=O)OCC4COC(C)(C)O4)[C@@H](NC(=O)c4ccccc4)c4ccccc4)C(C)=C1C3(C)C)[C@]1(OC(C)=O)CO[C@@H]1C[C@@H]2O` (some centres undefined), the growth is 29.2% in the assay on HCT-15 colon; 9.74% (active) with HT29 colon; 36.6% in the assay with SNB-19 CNS; 34.4% in the assay with U251 CNS; 38.7% in the assay with PC-3 prostate; 44.1% with SK-MEL-5 melanoma. Also, the values for the growth in the assay on UACC-62 melanoma and in the assay on SK-MEL-28 melanoma were 34.4% and 43.8%, respectively.

Consider `O=C(CC1(O)C(=O)Nc2ccc(Cl)cc21)c1ccc(C(=O)NCC2CCC3(CC2)OOC2(CCCCC2)OO3)cc1` (centres undefined), for which the growth was 49.1% with HCT-15 colon; 15.1% in the assay with HT29 colon; 30.3% in the assay with SNB-19 CNS; -54.2% (active) with U251 CNS; -34.2% (active) in the assay on PC-3 prostate; 50.7% in the assay with UACC-62 melanoma. The values for the growth in the assay with LOX IMVI melanoma and with SK-MEL-28 melanoma were 32.3% and 69.2%, respectively.

As to `Clc1cccc(N2COOC3(OOC2)C2CC4CC(C2)CC3C4)c1`, the growth with HCT-15 colon is 94.6%; with HT29 colon, 85.2%; in the assay with SNB-19 CNS, 101%; with U251 CNS, 35.8%; in the assay on PC-3 prostate, 74.8%; in the assay on SK-MEL-5 melanoma it was 86.5%. The growth was 93.3% with UACC-62 melanoma, -63.4% (active) in the assay with LOX IMVI melanoma and 114% with SK-MEL-28 melanoma.

Take `CCOP(=O)(Nc1ccc2c(c1)/C(=N/NC(N)=S)c1ccccc1-2)OCC`: the growth with HCT-15 colon is 96.5%; with SNB-75 CNS, 80.6%; in the assay with SNB-19 CNS, 94.5%; with U251 CNS, 94.8%; with PC-3 prostate, 94.4%; in the assay on SK-MEL-5 melanoma, 84.4%. In addition, the growth with UACC-62 melanoma was 77.7%; with LOX IMVI melanoma it was 88.9%; in the assay with SK-MEL-28 melanoma, 116%.

With `O=C(O)C1C(C(=O)O)C2(Cl)C(Cl)=C(Cl)C1(Cl)C2(Cl)Cl.[Hg]` (centres undefined), the growth with HCT-15 colon is 87%; in the assay on HT29 colon, 82.2%; with SNB-19 CNS, 96.9%; in the assay on U251 CNS it was 44.7%; with PC-3 prostate, 76.2%; in the assay with SK-MEL-5 melanoma it was 85.3%. Further, the growth in the assay on LOX IMVI melanoma is 85.2%; in the assay on SK-MEL-28 melanoma it was 96.7%.

As to `O=C([O][Hg][CH2]C1OCCOC1[CH2][Hg][O]C(=O)c1ccccc1)c1ccccc1` (centres undefined), the growth with HCT-15 colon is -79.5% (active); with HT29 colon, 83.6%; in the assay on SNB-19 CNS, 105%; with U251 CNS, 43%; with PC-3 prostate it was 70.5%; with SK-MEL-5 melanoma it was 93.1%. Also, the growth in the assay with UACC-62 melanoma was 106%; in the assay with LOX IMVI melanoma it was -92.7% (active); in the assay on SK-MEL-28 melanoma, -96.7% (active).

On to `CCCCN1CCCC[C@@H]1C(=O)N[C@H](C(=O)N(C)[C@H](C[C@@H](OC(C)=O)c1nc(C(=O)NC2CCC(C(=O)OC)CC2)cs1)C(C)C)C(C)C` (some centres undefined), for which the growth with HCT-15 colon was 30.9%; in the assay on HT29 colon, 14.8%; in the assay with SNB-19 CNS, 24%; in the assay with U251 CNS it was 15.5%; in the assay with PC-3 prostate, 29.1%; in the assay on SK-MEL-5 melanoma, 38.4%. Moreover, the growth in the assay with UACC-62 melanoma is 33.3%; in the assay with LOX IMVI melanoma, 35.6%; in the assay on SK-MEL-28 melanoma, 72.1%.

Regarding `CC[S][Hg][Cl]`, the growth in the assay with HCT-15 colon is 104%; with SNB-75 CNS, 93.6%; in the assay on SNB-19 CNS it was 106%; in the assay with U251 CNS it was 99.6%; in the assay with PC-3 prostate, 103%; with SK-MEL-5 melanoma, 106%. Also, the growth with UACC-62 melanoma was 103%; in the assay with LOX IMVI melanoma, 88.1%; with SK-MEL-28 melanoma, 111%.

For the molecule `CC(C)[C@@H]1NC(=O)[C@]2(C)CSC(=N2)c2csc(n2)CNC(=O)C[C@@H](/C=C/CCS)OC1=O`, the growth in the assay on HCT-15 colon was 58.6%; with SNB-75 CNS, 29.1%; with SNB-19 CNS it was 22.3%; in the assay with U251 CNS, -62.1% (active); with PC-3 prostate, 17%; with SK-MEL-5 melanoma, -81.2% (active). Further, the growth in the assay with UACC-62 melanoma was -42.2% (active); in the assay on LOX IMVI melanoma, -93.1% (active); in the assay with SK-MEL-28 melanoma, 5.48% (active).

In the case of `Cc1cc(NC(=O)NCc2ccc(N3C(N)=NC(N)=NC3(C)C)cc2)ccc1S(=O)(=O)F`, the growth with HCT-15 colon is 62.2%; in the assay on HT29 colon, 11.3%; with SNB-19 CNS, 34.3%; with SK-MEL-5 melanoma, 21%; with UACC-62 melanoma it was 11.6%; with LOX IMVI melanoma, 16.7%. Further, the growth with SK-MEL-28 melanoma is 57.4%.

On to `COC(=O)[C@@H](C)C[C@H](Cc1ccc(F)cc1)NC(=O)c1csc([C@@H](C[C@H](C(C)C)N(C)C(=O)[C@@H](NC(=O)[C@H]2CCCCN2C)C(C)C)OC(C)=O)n1`, for which the growth was 15.6% in the assay with HCT-15 colon; 3.51% (active) in the assay on HT29 colon; 36.6% in the assay with SNB-19 CNS; 6.95% (active) with U251 CNS; 28.4% in the assay on PC-3 prostate; -32.8% (active) with SK-MEL-5 melanoma. Besides, the growth in the assay on UACC-62 melanoma is 42.2%; in the assay on LOX IMVI melanoma, 23.1%; in the assay on SK-MEL-28 melanoma it was 58.9%.

As for `CCOC(=O)[C@@H](C)C[C@H](Cc1ccccc1)NC(=O)c1csc([C@@H](C[C@H](C(C)C)N(C)C(=O)CNC(=O)[C@H]2CCCCN2C)OC(C)=O)n1`, the growth was 12.8% with HCT-15 colon; 4.5% (active) with HT29 colon; 22.7% in the assay on PC-3 prostate; 13.5% in the assay with SK-MEL-5 melanoma; 29.8% in the assay on UACC-62 melanoma; 34.3% with LOX IMVI melanoma. Further, the growth in the assay on SK-MEL-28 melanoma is 57.1%.

As to `O=C(N/N=C/c1ccc(N(CCCl)CCCl)cc1)c1cccc2ccccc12`, the growth was 56.1% in the assay with HCT-15 colon; 39.4% in the assay with HT29 colon; 80.6% with SNB-19 CNS; 60.9% in the assay on U251 CNS; 61.5% with PC-3 prostate; 70.6% in the assay with SK-MEL-5 melanoma. Moreover, the growth in the assay on UACC-62 melanoma is 46.5%; with LOX IMVI melanoma it was 61.3%; in the assay on SK-MEL-28 melanoma it was 83%.

Consider `CCCCCCC(=O)NC1=C(N2CC2)C(=O)C(NC(=O)CCCCCC)=C(N2CC2)C1=O`, for which the growth with HCT-15 colon is 69%; in the assay with HT29 colon, 19.2%; with SNB-19 CNS, 60.6%; in the assay on U251 CNS, 52.1%; in the assay on PC-3 prostate it was 35.4%; in the assay with SK-MEL-5 melanoma, 52.4%. In addition, the growth in the assay with UACC-62 melanoma is 30.6%; in the assay on LOX IMVI melanoma, 33.5%; in the assay with SK-MEL-28 melanoma, 81.5%.

For the molecule `CC[C@H](C)[C@@H]1OC(=O)C(C)(C)[C@H](O)[C@H](Cc2ccccc2)OC(=O)[C@H](C(C)C)OC(=O)[C@@H](NC(=O)c2cccc(NC=O)c2O)[C@@H](C)OC1=O`, the growth is 36.2% in the assay with HCT-15 colon; 48.4% in the assay with HT29 colon; 49.5% in the assay with SNB-19 CNS; 41.2% in the assay on U251 CNS; 43.9% in the assay on PC-3 prostate; 38.1% in the assay with LOX IMVI melanoma.
